This is an account of results in PubChem BioAssay (NCI).

Among the test systems are DU-145 prostate; K-562 leukemia; MALME-3M melanoma; MDA-MB-231 breast; RXF 393 renal; SF-268 CNS; SF-295 CNS; SF-539 CNS; UACC-257 melanoma; M14 melanoma; HCT-15 colon; SNB-75 CNS; SNB-19 CNS; U251 CNS; PC-3 prostate; SK-MEL-5 melanoma; UACC-62 melanoma; LOX IMVI melanoma; SK-MEL-28 melanoma.
Common to all, as to experiment: NCI-60 one-dose screen, 48 h (100 = growth as untreated, 0 = no growth, -100 = all killed)
Holding throughout (details): 10 µM unless noted

About 83,000 compounds went through this panel and 20% of them were active in at least one assay; those are over-represented in the sample as a whole.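 Method: cells in 96-well plates; compound added at one concentration; 48 h incubation; percent growth measured; values under 10 scored active.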 A number with no mark means an inactive call. Active and inactive are the calls of the source.

For `N=C(N)c1ccc(-c2ccc(-c3ccccc3)s2)cc1`, the growth with DU-145 prostate was 29.5%; with K-562 leukemia, 1.35% (active); in the experiment on MALME-3M melanoma, 97.2%; with MDA-MB-231 breast, 10.3%; with RXF 393 renal, 78.7%; in the experiment on SF-268 CNS, 76.4%. For the same compound, the growth in the experiment on SF-295 CNS was 40.6%; with SF-539 CNS it was 78.5%; with UACC-257 melanoma, 103%; in the experiment with M14 melanoma, 81.1%; in the experiment with HCT-15 colon, -28.3% (active); in the experiment on SNB-75 CNS, 108%. Also, the growth in the experiment with SNB-19 CNS is 50.1%; in the experiment on U251 CNS, 9.73% (active); in the experiment with PC-3 prostate it was 51.3%; in the experiment on SK-MEL-5 melanoma it was 95.5%; with UACC-62 melanoma, 94.9%; in the experiment with LOX IMVI melanoma it was -70.2% (active).

Consider `O=C(/C=C/c1ccccc1)c1ccc(Nc2nc(Nc3ccc(F)cc3)nc(Nc3ccc(Cl)cc3)n2)cc1`, for which the growth in the experiment with DU-145 prostate was 97.7%; in the experiment with K-562 leukemia it was 70.9%; with MALME-3M melanoma, 109%; with MDA-MB-231 breast, 81.5%; with RXF 393 renal, 134%; with SF-268 CNS, 88.1%. The growth in the experiment on SF-295 CNS is 69.3%; in the experiment on SF-539 CNS it was 97.2%; with UACC-257 melanoma it was 110%; in the experiment with M14 melanoma it was 81.2%; in the experiment on HCT-15 colon, 86.7%; in the experiment on SNB-75 CNS, 95%. For the same compound, the growth was 101% with SNB-19 CNS; 78.9% in the experiment on U251 CNS; 74.5% in the experiment with PC-3 prostate; 79% in the experiment on SK-MEL-5 melanoma; 100% with UACC-62 melanoma; 85.1% in the experiment on LOX IMVI melanoma. Also, the growth with SK-MEL-28 melanoma was 90.9%.

Take `COc1cccc(-c2cc(-c3cccc(Cl)c3)c(C#N)c(=O)[nH]2)c1`: the growth in the experiment on DU-145 prostate was 88%; with K-562 leukemia, 31.3%; in the experiment on MALME-3M melanoma, 69.8%; in the experiment on MDA-MB-231 breast, 96.1%; in the experiment with RXF 393 renal, 75%; in the experiment with SF-268 CNS, 79.1%. Besides, the growth with SF-295 CNS is 74.2%; in the experiment with SF-539 CNS, 74.5%; with UACC-257 melanoma, 85.5%; in the experiment on M14 melanoma it was 58.3%; with HCT-15 colon it was 48.6%; in the experiment on SNB-75 CNS, 30.8%. Also, the growth with SNB-19 CNS is 71.8%; in the experiment with U251 CNS, 73.2%; in the experiment with PC-3 prostate, 73.7%; in the experiment with SK-MEL-5 melanoma, 68.6%; with UACC-62 melanoma it was 42.4%; in the experiment on LOX IMVI melanoma, 75.1%. Moreover, the growth in the experiment with SK-MEL-28 melanoma is 72.3%.

For `Cc1cc2c(cc1C)N(C(=O)CCl)CC(=O)N2`, the growth is 78.6% in the experiment on DU-145 prostate; 2.9% (active) in the experiment with K-562 leukemia; 9.7% (active) in the experiment on MALME-3M melanoma; 51.3% with MDA-MB-231 breast; 31.2% in the experiment with RXF 393 renal; 60.9% in the experiment with SF-268 CNS. Further, the growth in the experiment on SF-295 CNS was 99.5%; in the experiment with SF-539 CNS, 93.2%; with UACC-257 melanoma, 59.5%; in the experiment with M14 melanoma, 55%; with HCT-15 colon, 7.57% (active); in the experiment on SNB-75 CNS, 74.4%. The growth is 88% in the experiment on SNB-19 CNS; 14.4% with U251 CNS; 71.2% in the experiment on PC-3 prostate; 43.8% with SK-MEL-5 melanoma; 70.7% in the experiment on UACC-62 melanoma; -9.81% (active) in the experiment with LOX IMVI melanoma. Besides, the growth with SK-MEL-28 melanoma is 77.1%.

Regarding `NC(=O)c1c(NC(=O)c2cccc(C(F)(F)F)c2)sc2c1CCC(=O)C2`, the growth in the experiment with DU-145 prostate was 29.2%; with K-562 leukemia, -2.81% (active); in the experiment on MALME-3M melanoma, -41% (active); in the experiment on MDA-MB-231 breast, -45.5% (active); with RXF 393 renal it was -5.44% (active); with SF-268 CNS it was 19%. The growth was -12.9% (active) in the experiment on SF-295 CNS; -78.1% (active) with SF-539 CNS; -6.24% (active) in the experiment on UACC-257 melanoma; -54% (active) in the experiment on M14 melanoma; -21.2% (active) with HCT-15 colon; -75.9% (active) in the experiment with SNB-75 CNS. The growth in the experiment with SNB-19 CNS was 11.6%; with U251 CNS, 7.56% (active); in the experiment on PC-3 prostate it was -29.8% (active); with SK-MEL-5 melanoma it was -56.3% (active); in the experiment with UACC-62 melanoma, -45.4% (active); in the experiment on LOX IMVI melanoma it was 5.08% (active). In addition, the growth in the experiment on SK-MEL-28 melanoma was 20.7%.

With `COc1ccc(C(=O)Cn2c(C(=O)c3ccc(OC)cc3)nc3ccccc32)cc1`, the growth in the experiment on DU-145 prostate is 54.6%; in the experiment with K-562 leukemia, 7.61% (active); with MALME-3M melanoma, 37.2%; in the experiment on MDA-MB-231 breast it was 27.8%; in the experiment with RXF 393 renal, 20.4%; in the experiment with SF-268 CNS, 44.5%. Besides, the growth with SF-295 CNS was 1.78% (active); with SF-539 CNS, 19.4%; in the experiment on UACC-257 melanoma it was 48.5%; in the experiment on M14 melanoma, -2.49% (active); in the experiment with HCT-15 colon, 15.9%; in the experiment with SNB-75 CNS, 10.4%. Moreover, the growth is 48.8% in the experiment with SNB-19 CNS; 18.3% with U251 CNS; 34.2% with PC-3 prostate; 23.5% in the experiment with SK-MEL-5 melanoma; 13.9% in the experiment with UACC-62 melanoma; 38.8% in the experiment with LOX IMVI melanoma. In addition, in the experiment on SK-MEL-28 melanoma, the growth is 42.8%.

Regarding `CN1CCN(C(=O)[C@@]2(C)CC[C@]3(C)CC[C@]4(C)C(=CC[C@@H]5[C@@]6(C)CCC(=O)NC(C)(C)[C@@H]6CC[C@]54C)[C@@H]3C2)CC1`, the growth in the experiment with DU-145 prostate is 86.7%; in the experiment with K-562 leukemia it was 16%; in the experiment on MALME-3M melanoma, 19.8%; in the experiment with MDA-MB-231 breast it was 61.1%; in the experiment on RXF 393 renal, 35%; in the experiment with SF-268 CNS it was 63.1%. The growth was 90.5% in the experiment on SF-295 CNS; 43.9% in the experiment with SF-539 CNS; -12.9% (active) in the experiment on UACC-257 melanoma; 0.579% (active) with M14 melanoma; 30.3% with HCT-15 colon; 87.3% with SNB-75 CNS. The growth in the experiment with SNB-19 CNS was 79.4%; in the experiment on U251 CNS, 40.4%; with PC-3 prostate, 27.4%; in the experiment with SK-MEL-5 melanoma, -41% (active); in the experiment with UACC-62 melanoma, 26.4%; in the experiment with LOX IMVI melanoma it was 8.99% (active).

For the compound `O=C1C(Nc2ccccn2)=C(I)C(=O)c2ncccc21`, the growth was -93.6% (active) with DU-145 prostate; 1.75% (active) with K-562 leukemia; -99.6% (active) in the experiment with MALME-3M melanoma; -31.8% (active) with MDA-MB-231 breast; -60.8% (active) in the experiment with RXF 393 renal; -33.1% (active) with SF-268 CNS. Also, the growth with SF-295 CNS was -31.6% (active); in the experiment on SF-539 CNS, -98% (active); with UACC-257 melanoma it was -27.9% (active); in the experiment on M14 melanoma, -84.5% (active); in the experiment on HCT-15 colon, -60% (active); in the experiment on SNB-75 CNS, -94.3% (active). In addition, the growth was 0% (active) in the experiment with SNB-19 CNS; -82.4% (active) in the experiment on U251 CNS; 6.61% (active) in the experiment on PC-3 prostate; -98.9% (active) in the experiment on SK-MEL-5 melanoma; -68% (active) in the experiment on UACC-62 melanoma; -72.7% (active) with LOX IMVI melanoma. In the experiment with SK-MEL-28 melanoma, the growth was -36.7% (active).
